Measurements reported in PubChem BioAssay (NCATS).
Records with an inconclusive call do not appear. The source made the active and inactive calls. Calls come from the whole dose curve; as a rule, active = well fitted cell-killing curve with a large enough effect; inconclusive = small, poorly fitted or top-dose-only effect, or effect the other way; inactive = flat fitted curve, though single readings scatter.

How the values were obtained:
Assay in all cases: Primary qHTS to identify gynecologic anti-cancer compounds using libraries of approved drugs and bioactive compounds (AID 1345084); note: nearly all actives have a fitted effect of over 55% in size
[1] = test system: C33A; conditions: Gynecologic cancer cell panel viability, ATPlite luminescence, 48 h; series mostly up to 57.5 µM
How it was run: (§1)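 48 h compound exposure at 37 C, 5% CO2; five-point qHTS. ATPlite luminescence readout of cell ATP.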

[2] = test system: CAOV3; conditions: Gynecologic cancer cell panel viability, ATPlite luminescence, 48 h; series mostly up to 57.5 µM
How it was run: as §1

[3] = test system: CASKI; conditions: Gynecologic cancer cell panel viability, ATPlite luminescence, 48 h; series mostly up to 57.5 µM
How it was run: as §1

[4] = test system: Es-2; conditions: Gynecologic cancer cell panel viability, ATPlite luminescence, 48 h; series mostly up to 57.5 µM
How it was run: as §1

[5] = test system: HeLa; conditions: Gynecologic cancer cell panel viability, ATPlite luminescence, 48 h; series mostly up to 57.5 µM
How it was run: as §1

[6] = test system: Hek293T; conditions: Gynecologic cancer cell panel viability, ATPlite luminescence, 48 h, control line for the selectivity index; series mostly up to 57.5 µM
How it was run: as §1

[7] = test system: JEG-3; conditions: Gynecologic cancer cell panel viability, ATPlite luminescence, 48 h; series mostly up to 57.5 µM
How it was run: as §1

[8] = test system: OV90; conditions: Gynecologic cancer cell panel viability, ATPlite luminescence, 48 h; series mostly up to 57.5 µM
How it was run: as §1

[9] = test system: PA-1; conditions: Gynecologic cancer cell panel viability, ATPlite luminescence, 48 h; series mostly up to 57.5 µM
How it was run: as §1

[10] = test system: SKOV3; conditions: Gynecologic cancer cell panel viability, ATPlite luminescence, 48 h; series mostly up to 57.5 µM
How it was run: as §1

[11] = test system: Tov-21-G; conditions: Gynecologic cancer cell panel viability, ATPlite luminescence, 48 h; series mostly up to 57.5 µM
How it was run: as §1

[12] = test system: Tov112D; conditions: Gynecologic cancer cell panel viability, ATPlite luminescence, 48 h; series mostly up to 57.5 µM
How it was run: as §1
% is set by controls: 0 for no effect and ±100 for the full control effect.

NS(=O)(=O)c1ccc(NC(=O)Nc2ccc(F)cc2)cc1
inactive: Potency [1] | Potency [2] | Potency [3] | Potency [4] | Potency [5] | Potency [6] | Potency [7] | Potency [8] | Potency [9] | Potency [10] | Potency [11] | Potency [12]

C[C@@H](NC(=O)c1ccc(C#Cc2cccc(F)c2)cn1)C(C)(C)O
inactive: Potency [1] | Potency [2] | Potency [3] | Potency [4] | Potency [5] | Potency [6] | Potency [7] | Potency [8] | Potency [9] | Potency [10] | Potency [11] | Potency [12]

CCOC(=O)c1cnn(-c2ccccc2)c1NC(=O)c1cc2nc(-c3ccco3)cc(C(F)(F)Cl)n2n1
inactive: Potency [1] | Potency [2] | Potency [3] | Potency [4] | Potency [5] | Potency [6] | Potency [7] | Potency [8] | Potency [9] | Potency [10] | Potency [11] | Potency [12]

O=C(Nc1cc(C(F)(F)F)ccc1N1CCCCC1)c1ccncc1
inactive: Potency [1] | Potency [2] | Potency [3] | Potency [4] | Potency [5] | Potency [6] | Potency [7] | Potency [8] | Potency [9] | Potency [10] | Potency [11] | Potency [12]

COc1c(C)cc(NC(=O)c2nn(Cc3ccc(F)cc3)c3c2CN(C(=O)c2ccc[nH]2)C[C@]3(C)C(N)=O)cc1C
inactive: activity change, negative = cytotoxicity [1] 12.3% [at 11.6 µM] | activity change, negative = cytotoxicity [2] -4.37% [at 11.6 µM] | activity change, negative = cytotoxicity [3] -0.257% [at 11.6 µM] | activity change, negative = cytotoxicity [4] 4.64% [at 11.6 µM] | activity change, negative = cytotoxicity [5] -7.03% [at 11.6 µM] | activity change, negative = cytotoxicity [6] 7.03% [at 11.6 µM] | activity change, negative = cytotoxicity [7] 1.95% [at 11.6 µM] | activity change, negative = cytotoxicity [8] 16.4% [at 11.6 µM] | activity change, negative = cytotoxicity [9] 15.5% [at 11.6 µM] | activity change, negative = cytotoxicity [10] -24.2% [at 11.6 µM] | activity change, negative = cytotoxicity [11] 11.9% [at 11.6 µM] | activity change, negative = cytotoxicity [12] 9.54% [at 11.6 µM]

C/C=C(/C)C(=O)OC1C=C2C3C(C)C(C)C(OC(=O)C(C)C(C)O)CC3(C)CCC2(C)C2(C)CC(OC(C)=O)C3C(C)(C)C(O)C(=O)CC3(C)C12 (stereo not given)
inactive: Potency [1] | Potency [2] | Potency [3] | Potency [4] | Potency [5] | Potency [6] | Potency [7] | Potency [8] | Potency [9] | Potency [10] | Potency [11] | Potency [12]

CNC(=O)c1ccc2c(c1)CCO[C@H]2CCN1CCN(c2ccc(OC)cc2)CC1
inactive: Potency [1] | Potency [2] | Potency [3] | Potency [4] | Potency [5] | Potency [6] | Potency [7] | Potency [8] | Potency [9] | Potency [10] | Potency [11] | Potency [12]

C#CCNCc1cc2cc(OCc3ccccc3)ccc2[nH]1
inactive: Potency [1] | Potency [2] | Potency [3] | Potency [4] | Potency [5] | Potency [6] | Potency [7] | Potency [8] | Potency [9] | Potency [10] | Potency [11] | Potency [12]

CC(=O)OC1C(O)CC2(C)C(CCC3(C)C2CC=C2C4C5(CCC(CO[C@@H]6O[C@H](CO)[C@@H](O)[C@H](O)[C@H]6O)(OC5=O)C4(C)O)C(O)CC23C)C1(C)C (stereo not given in full)
inactive: Potency [1] | Potency [2] | Potency [3] | Potency [4] | Potency [5] | Potency [6] | Potency [7] | Potency [8] | Potency [9] | Potency [10] | Potency [11] | Potency [12]

C=C1C(=O)OC2CC3(C)C(O)C(=O)C=C(C)C3CC12 (stereo not given)
inactive: Potency [1] | Potency [2] | Potency [3] | Potency [4] | Potency [5] | Potency [6] | Potency [7] | Potency [8] | Potency [9] | Potency [10] | Potency [11] | Potency [12]

O=C(CSc1nc2ccccc2c(=O)n1-c1ccccc1)Nc1ccc2c(c1)CCC2
inactive: Potency [1] | Potency [2] | Potency [3] | Potency [4] | Potency [5] | Potency [6] | Potency [7] | Potency [8] | Potency [9] | Potency [10] | Potency [11] | Potency [12]

O=C(NCC1(c2nc(-c3ccccc3)cs2)CCOCC1)c1cccc(-c2noc(C(F)(F)F)n2)c1
inactive: Potency [1] | Potency [2] | Potency [3] | Potency [4] | Potency [5] | Potency [6] | Potency [7] | Potency [8] | Potency [9] | Potency [10] | Potency [11] | Potency [12]

Cc1ccc(-c2ncc[nH]2)cc1NC(=O)c1ccc(OCc2ccccn2)cc1
inactive: Potency [1] | Potency [2] | Potency [3] | Potency [4] | Potency [5] | Potency [6] | Potency [7] | Potency [8] | Potency [9] | Potency [10] | Potency [11] | Potency [12]

COc1c(C(C)C)c(O)c(O)c2c1C(OC)[C@H]1OC(=O)[C@@]23CCCC(C)(C)[C@H]13 (stereo not given in full)
inactive: Potency [1] | Potency [2] | Potency [3] | Potency [4] | Potency [5] | Potency [6] | Potency [7] | Potency [8] | Potency [9] | Potency [10] | Potency [11] | Potency [12]

CC1(C)CC[C@]2(C(=O)O)[C@H](O)C[C@]3(C)C(=CCC4[C@@]5(C)CC[C@H](O[C@@H]6O[C@H](CO[C@@H]7OC[C@H](O)[C@H](O)[C@H]7O[C@@H]7OC[C@H](O)[C@H](O)[C@H]7O)[C@@H](O)[C@H](O)[C@H]6O)C(C)(C)C5CC[C@]43C)[C@@H]2C1 (stereo not given in full)
inactive: activity change, negative = cytotoxicity [1] 3.19% [at 11.6 µM] | activity change, negative = cytotoxicity [2] 6.12% [at 11.6 µM] | activity change, negative = cytotoxicity [3] -7.68% [at 11.6 µM] | activity change, negative = cytotoxicity [4] -0.336% [at 11.6 µM] | activity change, negative = cytotoxicity [5] -1.57% [at 11.6 µM] | activity change, negative = cytotoxicity [6] -1.34% [at 11.6 µM] | activity change, negative = cytotoxicity [7] 14% [at 11.6 µM] | activity change, negative = cytotoxicity [8] 2.79% [at 11.6 µM] | activity change, negative = cytotoxicity [9] 4.95% [at 11.6 µM] | activity change, negative = cytotoxicity [10] 13.8% [at 11.6 µM] | activity change, negative = cytotoxicity [11] 4.39% [at 11.6 µM] | activity change, negative = cytotoxicity [12] 15.2% [at 11.6 µM]
